Source: PubChem BioAssay (NCATS)
Results filed as inconclusive are left out. Unmarked numbers belong to inactive results. Calls come from the whole dose curve; as a rule, active = well fitted curve in the direction sought with a large enough effect; inconclusive = small, poorly fitted or top-dose-only effect, or another doubt; inactive = no such curve, though single readings can be large; an effect the other way counts as inactive or inconclusive.

target: Cellular tumor antigen p53 (Homo sapiens) (UniProt P04637); experiment: Primary qHTS for small molecule compounds that upregulate eGFP-tagged delta133p53alpha (in N-terminal) cells. (AID 2060322); conditions: NCI-H358 eGFP-delta133p53alpha fluorescence, 24 h; activation: active compounds read high;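 note: 0% = DMSO vehicle and 100% = reference activator; nearly all actives have a fitted effect of over 75% in size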
Sequence (P04637 whole entry, looked up): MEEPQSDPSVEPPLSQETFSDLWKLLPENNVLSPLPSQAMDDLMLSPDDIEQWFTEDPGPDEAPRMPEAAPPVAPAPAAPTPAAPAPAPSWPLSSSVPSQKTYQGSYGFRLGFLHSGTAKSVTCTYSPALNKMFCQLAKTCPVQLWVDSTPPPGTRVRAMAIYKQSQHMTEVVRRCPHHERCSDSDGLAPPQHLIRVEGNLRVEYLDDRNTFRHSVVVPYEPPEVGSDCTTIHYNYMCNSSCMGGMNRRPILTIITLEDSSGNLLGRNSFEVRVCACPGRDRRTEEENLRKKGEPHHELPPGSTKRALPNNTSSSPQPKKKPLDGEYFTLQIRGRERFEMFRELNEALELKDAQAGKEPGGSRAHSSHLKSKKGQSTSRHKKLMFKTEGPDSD
In short: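 NCI-H358 cells pre-induced 24 h with 10 ng/ml doxycycline to express N-terminal eGFP-delta133p53alpha, then dosed 24 h at 37C without doxycycline; fixed, Hoechst-stained, GFP intensity by laser scanning cytometry, normalized to DMSO (0%) and 57.5 uM 5-azacytidine (100%).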

Structure (SMILES)	activation
Cc1ccc2c(c1)c1c(n2CCc2ccc(C)nc2)CCN(C)C1	14.3%
COc1ccc2nc(S(=O)(=O)Cc3ncc(C)c(OC)c3C)[nH]c2c1	6.33%
CO[C@@H]1[C@]2(O)C(=O)N3/C=C\C(C)(C)c4[nH]c5ccccc5c4/C=C\3C(=O)N2[C@]23[C@H](CO)C(C)(C)N2c2ccccc2[C@]13O	8.4%
CC1(C)CC[C@]2(C(=O)O[C@@H]3O[C@H](CO[C@@H]4O[C@H](CO)[C@@H](O)[C@H](O)[C@H]4O)[C@@H](O)[C@H](O[C@@H]4O[C@H](CO)[C@@H](O)[C@H](O)[C@H]4O)[C@H]3O)[C@H](O)C[C@]3(C)C(=CCC4[C@@]5(C)CC[C@H](O[C@@H]6OC[C@@H](O)[C@H](O)[C@H]6O)[C@@](C)(C(=O)O)C5CC[C@]43C)[C@@H]2C1 (stereo partly drawn)	7.63%
COC(=O)C1=CO[C@@H](O[C@@H]2O[C@H](CO)[C@@H](O)[C@H](O)[C@H]2O)[C@@H]2[C@@H](C(=O)OC)[C@@H](O)C(O)[C@H]12 (stereo partly drawn)	-19.8%
CC1(C(=O)O)CCCC2(C)C3CCC4CC3(CCC12)CC4C(=O)O (stereo not drawn)	-3.05%
O=C(Cc1ccc(-c2ccccc2)cc1)NC1CCC1	-1%
CC(C)S(=O)(=O)NC[C@H](C)c1ccc(NC(=O)c2cc(F)cc(F)c2)cc1	-15%
CC(C)=CCc1c(O)cc2oc3cc(C)cc(O)c3c2c1C	-21.4%
C[C@]1(CO)CN(c2cc(C(=O)Nc3ccc4c(c3)-c3c(c(C(N)=O)nn3-c3ccc(F)cc3)CC4)c(Cl)cn2)C[C@@]1(C)CO	21.4%
CC1=C(C(=O)OCc2ccccc2)C(c2ccc(-c3ccccc3)cc2)NC(=O)N1CCCCCC(=O)O (stereo not drawn)	12.3%

target: Aldehyde dehydrogenase, mitochondrial (Homo sapiens) (UniProt P05091); experiment: qHTS for Inhibitors of the Aldehyde Dehydrogenase Family (ALDH2) Primary screen (AID 2061308); conditions: ALDH2 enzyme inhibition qHTS, 1536-well; series mostly up to 56 µM; activity change, negative = inhibition: at the top concentration;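 note: plate controls were vehicle for no effect and reference inhibitor for full effect; nearly all actives have a fitted effect of over 55% in size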

Structure (SMILES)	activity change, negative = inhibition
C[N+]1(C)[C@@H]2CC[C@H]1CC(OC(=O)C(O)c1ccccc1)C2 (stereo partly drawn)	0.786%
C=C(C(=O)OC)[C@]12O[C@@](C)(CC[C@@]3(O)/C(=C\C)C(=O)O[C@]3(C)C[C@@H]1OC(=O)C(CO)CN1CCCC1C(=O)O)CC2=O (stereo partly drawn)	21.5% [at 16.9 µM]
COc1ccnc2[nH]cc(C(=O)C(=O)N3CCN(C(=O)c4ccccc4)CC3C)c12 (stereo not drawn)	-5.9%
CC1=C2CC(=O)C(C)CC/C=C(\C)CC2(O)OC1=O (stereo not drawn)	3.96%
O=C(O)C(O[C@@H]1O[C@H](CO[C@@H]2O[C@H](CO)[C@@H](O)[C@H](O)[C@H]2O)[C@@H](O)[C@H](O)[C@H]1O)c1ccccc1 (stereo partly drawn)	-6.74% [at 28 µM]
C/C=C/C=C/[C@@H]1O[C@](O)([C@H](CC)C(=O)NC/C=C/C=C(\C)[C@@H](OC)[C@@H](C)[C@@H]2O[C@H](/C=C/C=C/C=C(\C)C(=O)c3c(O)ccn(C)c3=O)[C@H](O)[C@@H]2O)[C@H](O)[C@H](O)C1(C)C	21.1% [at 16.9 µM]
C=C(C)C1CCC(C)C12CC(O)C1(C)OC1C2OC(=O)C(N)CCC(=O)O (stereo not drawn)	-8.7%
O=C1NC(=Nc2ccccc2F)S/C1=C\c1ccc(C(=O)O)cc1	4.91%
Cc1cc(Cn2cnc3c2CC(C(=O)O)N(C(=O)C(c2ccccc2)c2ccccc2)C3)ccc1N(C)C (stereo not drawn)	0.512%
COC(=O)C(Cc1ccccc1)NC(=O)c1ccccc1 (stereo not drawn)	2.52%
C=CC(C)(O)CC[C@H]1C(=C)CCC2[C@](C)(C(=O)O)CCC[C@@]21C (stereo partly drawn)	9.91%
CC1CC[C@]2(C(=O)O)CC[C@]3(C(=O)O)C(=CCC4[C@@]5(C)CC[C@H](O[C@@H]6O[C@H](CO)[C@@H](O)[C@H](O)[C@H]6O)C(C)(C)C5CC[C@]43C)C2C1C (stereo partly drawn)	0.715% [at 16.9 µM]
Cc1cc(O)c(C(C)C)cc1O[C@@H]1O[C@H](CO)[C@@H](O)[C@H](O)[C@H]1O	2.18%
COC(=O)C1=CO[C@@H](O[C@@H]2O[C@H](CO)[C@@H](O)[C@H](O)[C@H]2O)[C@@H]2[C@@H](C)[C@@H](OC(=O)/C=C/c3ccccc3)[C@@H](O)[C@H]12	2.99% [at 28 µM]
CC1(C)CC[C@]2(C(=O)O[C@@H]3O[C@H](CO)[C@@H](O)[C@H](O)[C@H]3O)CC[C@]3(C)C(=CCC4[C@@]5(C)C[C@@H](O)[C@H](O)[C@](C)(C=O)C5CC[C@]43C)[C@@H]2[C@@H]1O (stereo partly drawn)	1.08% [at 16.9 µM]
C=C[C@H]1[C@H](O[C@@H]2O[C@H](CO)[C@@H](O)[C@H](O)[C@H]2O)OC=C(C(=O)OC)[C@H]1CC=O	1.14%
C=CC1(C)CC=C2C(CCC3C(C)(C(=O)O)CCCC23C)C1 (stereo not drawn)	1.89%
